Most compounds without a hit are left out; they make up all but 19% or so of the library.
TDP1 cell noCPT: qHTS for Inhibitors of human tyrosyl-DNA phosphodiesterase 1 (TDP1): qHTS in cells in absence of CPT. Potency, µM (top dose mostly 46.2 µM), for inactives: at the top dose activity change, negative = growth inhibition, usual class: inhibitors. DT40 Tdp1-/- hTDP1 cells, no CPT, ATP luminescence, 48 h. 420,000 tested, 15% active. AID 686978, 2013; also: potency is read from the fitted curve at half-maximal effect; nearly all actives have a fitted effect of over 55% in size
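Readout: luminescence from CellTiter-Glo after 30 min in the dark at RT. Cells: DT40 Tdp1-/- with stable hTDP1, 400/well. Exposure: compounds alone, ≥48 hr, 37 °C.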
TDP1 cell CPT: DT40-hTDP1 cell growth loss with CPT; chicken DT40 Tdp1-/-;hTDP1 cells + 20 nM CPT, ATP luminescence, 48 h; Potency, µM (series often up to 46.2 µM), without a hit: at the highest dose activity change, negative = growth inhibition, usual class: inhibitors; 420,000 tested, 12% active; also: potency is read from the fitted curve at half-maximal effect; nearly all actives have a fitted effect of over 55% in size
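Chicken DT40 Tdp1-/- cells stably complemented with human TDP1 were seeded at 400 cells/well in medium containing 20 nM camptothecin, exposed to pin-transferred compounds, and grown at 37 °C for at least 48 hr. Viability was read as ATP luminescence.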
HT1080NT lethal: kills 2HG-producing HT-1080-NT fibrosarcoma cells. HT-1080-NT fibrosarcoma viability, CellTiter-Glo ATP luminescence, 48 h. Potency, µM (series often up to 46.1 µM), for the others: at the top dose activity, negative = less viability, most hits filed as cytotoxic. 360,000 tested, 1.6% active. AID 686970;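 also: NT is the 2HG producing partner of a matched IDH1 knockdown line; potency is read from the fitted curve at half-maximal effect; 0% = DMSO-treated cells and -100% = media-only wells without cells; nearly all actives have a fitted effect of over 55% in size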
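Luminescent CellTiter-Glo readout after 48 hours of compound exposure at 37 degrees C defined viability of HT-1080-NT cells. Activity was normalized to DMSO wells and cell-free media wells; concentration-response curves were fitted and assigned curve classes.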
HT1080 IDH1KD tx: kills HT-1080 cells with IDH1 knockdown. 360,000 tested, 2% active. Potency, µM (series often up to 46.1 µM), without a hit: top-dose activity, negative = toxicity, actives largely listed as cytotoxic. AID 686971. HT-1080 IDH1 knockdown viability, ATP luminescence, 48 h;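 also: potency is read from the fitted curve at half-maximal effect; 0% = DMSO wells and -100% = cell-free medium wells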
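Viability of IDH1-knockdown HT-1080 fibrosarcoma cells was assessed by CellTiter-Glo after 48 h at 37 °C with titrated compound; concentration-effect curves were classified by fit quality and response size.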
IL1B secr inh: blocks inflammasome-driven IL-1 beta release; activity change, % at 57.5 µM; THP-1 LPS/ATP IL-1B secretion, AlphaLISA, 16 h; hits give low values; 360,000 tested, 4.7% active; in the data active = activity change below about -50%; inconclusive = mostly about -30% to -49%
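Secreted IL-1B measured by AlphaLISA bead assay after 16 h compound exposure of THP-1 cells; compounds (final up to 57.5 uM) added 1 h before LPS (250 ng/mL) and ATP (1.25 mM) stimulation; lower signal means less secretion.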
The depositor's hits bear a star; u = inconclusive; x = no result shown; [ ] = remark or other dose. Unless noted, calls follow the shape of the dose curve; as a rule, active = well fitted curve in the direction sought with a large enough effect; inconclusive = small, poorly fitted or top-dose-only effect, or another doubt; inactive = no such curve, though single readings can be large; an effect the other way counts as inactive or inconclusive. Unless noted, % is scaled to controls: 0 for no effect and ±100 for the full control effect.

SMILES	TDP1 cell noCPT	TDP1 cell CPT	HT1080NT lethal	HT1080 IDH1KD tx	IL1B secr inh
COc1cccc(N2CCN(c3ncnc4c3c(-c3ccccc3)cn4-c3cccc(C(F)(F)F)c3)CC2)c1	u	-15%	x	x	x
CC(C)CC(=O)Nc1c2c(nn1-c1cccc(Cl)c1)CS(=O)(=O)C2	2%	7%	-4%	-5%	u
Cc1c(F)cccc1NC(=O)CSCC(=O)Nc1ccccc1	-3%	1%	10%	5%	0
CCOC(=O)CSC1=C(C#N)C(c2ccccc2OCC)C(C#N)C(=O)N1 (stereo not drawn)	18µM*	15µM*	u	-9%	4
CC(=O)N1NC(=Nc2ccccc2)SC1(C)C	16µM*	u	0%	-11%	-75*
CCN(c1ccccc1)S(=O)(=O)c1ccc(Cl)c(C(=O)NCCc2ccc(OC)cc2)c1	u	18µM*	-1%	-1%	5
C/C(=N\Nc1ccc([N+](=O)[O-])cc1[N+](=O)[O-])c1ccc(-n2nncc2C(C)(C)C)cc1	13µM*	21µM*	-4%	-3%	-12
Cc1ccc2oc(=O)c3cc(C(=O)NCCCN4CC(C)CC(C)C4)sc3c2c1 (stereo not drawn)	u	u	3%	16%	-83*
CSc1nc(C)cc(SCCO)n1	-18%	-29%	-12%	1%	0
O=c1c2ccccc2c2ccccc2c(=O)n1Cc1ccco1	-11%	-28%	17%	20%	-4
Cn1c(NC(=O)c2ccc(F)cc2)c(-c2cccs2)c(=O)c2ccccc21	u	u	9%	-6%	-58*
CCOc1ccc(C(=O)CN2C(=O)NC3(CCCc4ccccc43)C2=O)cc1 (stereo not drawn)	u	u	1%	-7%	4
CCC(=O)N1CCc2cc(S(=O)(=O)CCC(=O)Nc3ccc(Cl)c(C(F)(F)F)c3)ccc21	8.2µM*	16µM*	x	x	x
O=C(c1ccc(Cl)cc1)C1CCN(C(=O)c2ccc(F)cc2)CC1	10µM*	21µM*	-29%	8%	-5
Cc1ccc(-n2nnnc2SCC(=O)Nc2ccccc2-c2ccccc2)cc1C	u	u	-1%	-9%	-7
O=C(Nc1ccccc1)c1cccc(N2C(=O)C3C4C=CC(C5CC45)C3C2=O)c1 (stereo not drawn)	u	-1%	-21%	-1%	-55*
CC(C)NC(=S)NNc1nc2ccccc2s1	2.9µM*	1.5µM*	-8%	-7%	3
CC(=O)Nc1cccc(Oc2nc(NC(C)C)nc3cc(-c4ccccc4)sc23)c1	u	u	u	u	-63*
OC(CNCc1ccc(Cl)cc1)COc1ccccc1 (stereo not drawn)	u	u	-13%	-1%	-7
O=C(CC1N=C2c3ccccc3N=C(SCC(=O)Nc3ccc(F)cc3)N2C1=O)NCc1ccco1 (stereo not drawn)	16µM*	u	x	x	x
COc1ccc(OC)c(NC(=O)C2(C)CCN2Cc2ccc(OC)c3ccccc23)c1 (stereo not drawn)	u	u	-20%	u	28
CCOC(=O)C(C)Sc1nc(=O)n2cccc(C)c2n1 (stereo not drawn)	-1%	1%	0%	-11%	-4
CC(=O)c1ccc(N2CCN(C(=O)COc3ccc4c(c3)CCC4)CC2)cc1	-28%	u	-1%	3%	12
COc1ccc(-c2csc(C(O)c3cccc(OC)c3)n2)cc1 (stereo not drawn)	u	12µM*	-18%	u	10
Oc1ccc(/C=N/NC(=S)Nc2cccnc2)cc1	u	-35%	20%	0%	-25
SMILES	TDP1 cell noCPT	TDP1 cell CPT	HT1080NT lethal	HT1080 IDH1KD tx	IL1B secr inh
Cc1ccc(NC(=O)Cn2nnc3ccccc32)c(C)c1	-12%	3%	10%	0%	5
COCCNc1nc(C)cc(-c2cc(C(=O)NCc3ccccc3)on2)n1	2%	-20%	-8%	-9%	-1
Cc1cc(-c2cc(-c3ccccc3)on2)nc(NC2CCCC2)n1	u	u	-5%	1%	0
O=C(NCC1CCCN1S(=O)(=O)c1cccs1)c1ccc(Cl)cc1 (stereo not drawn)	u	u	-13%	-5%	6
COc1ccccc1Cc1c(-c2cccc(Br)c2)nc2ccc(Br)cn12	u	u	u	u	12
O=C(Nc1ccc2nc(SCC(=O)N3CCc4ccccc43)sc2c1)c1cccc(F)c1	4.1µM*	3.7µM*	x	x	x
CC(=O)Nc1ccccc1OCC(=O)c1cc(C)n(Cc2cccs2)c1C	1.5µM*	1.8µM*	-13%	2.6µM*	-13
Cn1c(=O)c2c(nc(N3CCN(c4ccc([N+](=O)[O-])cc4)CC3)n2C)n(C)c1=O	18µM*	-20%	6%	10%	-5
Cc1ccc(CN2C(=O)C(C)Nc3ncnc(N4CCN(c5ccccn5)CC4)c32)cc1 (stereo not drawn)	18µM*	u	u	-14%	-2
COCCn1c(C)cc(O)c(C(c2ccccc2)N2CCN(c3ccc(F)cc3)CC2)c1=O (stereo not drawn)	u	-9%	x	x	x
O=C(CSCc1cnn(-c2ccccc2)c1-n1cccc1)NCc1cccc(Cl)c1	23µM*	16µM*	x	x	x
C=CCn1c(SCC(=O)Nc2c(C)n(C)n(-c3ccccc3)c2=O)nc2scc(-c3ccccc3)c2c1=O	u	u	-10%	-24%	-16
CCCC(=O)N(Cc1cc2cc(OC)ccc2[nH]c1=O)c1ccc(OC)cc1	u	u	-17%	-6%	1
[O-]/C(=C(\C(=S)Nc1ccc(SC(F)F)cc1)[n+]1ccccc1)c1ccc(Cl)cc1Cl	10µM*	10µM*	-10%	-19%	-69*
NC(=O)N/N=C/c1ccc([N+](=O)[O-])o1	3.3µM*	16µM*	-29%	-20%	8
CCOC(=O)C1C(=O)C=C(/C=C/c2ccccc2)CC1c1ccc(Cl)cc1 (stereo not drawn)	u	29µM*	-4%	-7%	-26
Cc1cccc2sc(N(CCN(C)C)C(=O)/C=C/c3cccs3)nc12	18µM*	16µM*	u	u	-93*
CCn1ccnc1CN(C)C(=O)c1cc(COc2ccc(OC)c3ccccc23)on1	u	15µM*	-25%	u	-16
Cc1ccc(NC(=O)CCCc2ccccc2)c([N+](=O)[O-])c1	12%	5%	6%	1%	-6
O=C(O)CC(C(=O)O)c1ccc(OCCCCOc2ccc(C(CC(=O)O)C(=O)O)cc2)cc1 (stereo not drawn)	30%	2%	9%	12%	31

Screening results as filed in PubChem BioAssay.
